Experimental data published in PubChem BioAssay AID2685 (National Center for Advancing Translational Sciences (NCATS), 2010).
About 2,100 (0.66%) of roughly 320,000 compounds were called active. Not shown: some 53% with an inconclusive outcome. The call rests on the fitted dose curve; in most records, active means well fitted inhibition curve with a large enough effect in the signal ratio, with a control signal flat (not every such curve was filed as active); inconclusive means small, poorly fitted or top-dose-only effect, or effect the other way, or a change in a side signal; inactive means flat fitted curve, though single readings scatter; the % refers to the signal ratio. Shown is part of a subset that was picked to be rich in actives.

Assay: qHTS Assay for Lipid Storage Modulators in Drosophila S3 Cells;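 on cell number change: cells counted by Cell Tracker Red CMTPX staining in the red channel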; on lipid storage change, negative = inhibition: on the % scale 0 is the no-effect control and ±100 the full control effect
Conditions: BODIPY lipid droplet fluorescence, 18-24 h, cells fed with added oleic acid; cell number change: measured here: cell count max response; series mostly up to 46.1 µM; lipid storage change, negative = inhibition: at the top concentration
Outline: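 Drosophila S3 cells got compounds at several concentrations plus oleic acid (400 uM solution). Laser-scanning cytometry with 488 nm excitation read lipid droplets at 500-530 nm and cells at 575-640 nm. Percent activity was relative to 20 uM Triacsin C.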
Potency means the concentration at half of the fitted maximal effect.

**Q.** Which “lipid storage change, negative = inhibition” value does the source give for CN(Cc1ccccc1)C(=O)COC(=O)c1ccc2ccccc2n1 here?
**A.** 8.38% (inactive)

**Q.** What about the cell number change of the same molecule?
**A.** 15.9%

**Q.** With O=C(OCC(=O)N1CCCC1=O)c1nc(Cl)c(Cl)c(Cl)c1Cl as the molecule, how does the Potency read?
**A.** 7.08 µM (active)

**Q.** And the cell number change?
**A.** -29%

**Q.** For Cc1ccc(NC(=O)c2ccc(Cl)c(NC(=O)c3cccs3)c2)cc1, which Potency is on record?
**A.** 25.9 µM (active)

**Q.** What about the cell number change of the same molecule?
**A.** 17.6%

**Q.** For O=C(CN1C(=O)c2ccccc2S1(=O)=O)Nc1ccccc1C(=O)NCc1ccco1, which “lipid storage change, negative = inhibition” value is on record?
**A.** 13.6% (inactive)

**Q.** And the cell number change?
**A.** -1.22%

**Q.** What does the source list for CC(C)C(=O)N1CCN(c2ccccc2NC(=O)COc2ccccc2)CC1?
**A.** lipid storage change, negative = inhibition: 9.3% (inactive); cell number change: -6.41%

**Q.** What does the source list for CSc1nnc(C)c(=O)n1COC(=O)COc1ccc(Cl)cc1?
**A.** lipid storage change, negative = inhibition: 8.1% (inactive); cell number change: 11.4%

**Q.** For CC1CCCCN1C(=O)/C(=C\c1ccccc1)c1ccccc1 (centres undefined), which “lipid storage change, negative = inhibition” value is on record?
**A.** -10.3% (inactive)

**Q.** And the cell number change?
**A.** 7.23%

**Q.** Which results are given for COc1ccc(NC(=O)CCN2CCCCC2)cc1?
**A.** Potency: 18.4 µM (active); cell number change: -13.9%

**Q.** With C/C(=N\N=C\c1cccc(F)c1)c1nnn(-c2nonc2N)c1C as the molecule, how does the “lipid storage change, negative = inhibition” value read?
**A.** 20.8% (inactive)

**Q.** What about the cell number change of the same molecule?
**A.** -1.27%

**Q.** With CCCCn1c(N)c(N(CC)C(=O)c2ccccc2F)c(=O)[nH]c1=O as the molecule, how does the Potency read?
**A.** 8.2 µM (active)

**Q.** What about the cell number change of the same molecule?
**A.** 6.41%

**Q.** For Fc1ccccc1C(c1nnnn1C1CCCC1)N1CCN(Cc2ccccc2)CC1 (centres undefined), which “lipid storage change, negative = inhibition” value is on record?
**A.** -1.04% (inactive)

**Q.** What about the cell number change of the same molecule?
**A.** -15.7%

**Q.** With O=C(NCC1CCCO1)C1CCN(C2CCN(C(=O)Cc3ccsc3)CC2)CC1 (centres undefined) as the molecule, how does the “outcome” value read?
**A.** inactive

**Q.** And the cell number change?
**A.** -8.37%

**Q.** What does the source list for Cc1cc(NC(=O)c2cccc(F)c2)no1?
**A.** outcome: inactive; cell number change: 9.9%

**Q.** With CCC(C(=O)NCc1ccco1)N(C(=O)CNS(=O)(=O)c1ccc(C)cc1)c1ccccc1F (centres undefined) as the molecule, how does the Potency read?
**A.** 1.16 µM (active)

**Q.** What about the cell number change of the same molecule?
**A.** 11.8%

**Q.** Which Potency does the source give for CCOC(=O)CNC(=O)CSc1nc(Cc2ccccc2)nc2ccccc12 here?
**A.** 7.31 µM (active)

**Q.** What about the cell number change of the same molecule?
**A.** -15.2%

**Q.** Which “lipid storage change, negative = inhibition” value does the source give for Cc1ccc(S(=O)(=O)N(CC(=O)NCCSc2ccccn2)c2cc(C)cc(C)c2)cc1 here?
**A.** -21.1% (inactive)

**Q.** And the cell number change?
**A.** -8.96%

**Q.** Which “lipid storage change, negative = inhibition” value does the source give for CN(CCCCOc1ccc(F)cc1)Cc1ccccc1 here?
**A.** 13.9% (inactive)

**Q.** What about the cell number change of the same molecule?
**A.** 9.09%

**Q.** Which “lipid storage change, negative = inhibition” value does the source give for O=C(NC1CCN(S(=O)(=O)c2ccc(Cl)c(F)c2)CC1)c1cccnc1 here?
**A.** -20% (inactive)

**Q.** And the cell number change?
**A.** -17.9%

**Q.** Which “lipid storage change, negative = inhibition” value does the source give for COC(=O)c1ccc(S(=O)(=O)N2CCCN(Cc3cccc(Br)c3F)CC2)n1C here?
**A.** 25.4% (inactive)

**Q.** With O=S(=O)(c1ccccc1)c1nc(-c2ccccc2)oc1N1CCCC1 as the molecule, how does the “lipid storage change, negative = inhibition” value read?
**A.** 1.16% (inactive)

**Q.** With CCCn1c(-c2cc(OC)c(OC)c(OC)c2)nc2c1c(=O)[nH]c(=O)n2Cc1ccccc1 as the molecule, how does the Potency read?
**A.** 0.651 µM (active)

**Q.** Which results are given for CCCc1nc(SCC(=O)N2CCc3ccccc3C2)c2ccccc2n1?
**A.** outcome: inactive; cell number change: -13.9%

**Q.** Which “lipid storage change, negative = inhibition” value does the source give for C/C(=N\NC(=O)c1cccc(S(=O)(=O)N2CCOCC2)c1)c1ccc(OC(F)F)cc1 here?
**A.** 24.9% (inactive)

**Q.** And the cell number change?
**A.** 8.64%

**Q.** Which results are given for COc1ccc(CCc2cc(OC)cc(=O)o2)cc1?
**A.** lipid storage change, negative = inhibition: 16.7% (inactive); cell number change: -1.16%

**Q.** With NC(=O)C1CCN(CC(O)CSc2ccccc2)CC1 (centres undefined) as the molecule, how does the “outcome” value read?
**A.** inactive

**Q.** Which results are given for C[C@H](C(=O)O)c1cccc(C(=O)c2ccccc2)c1?
**A.** lipid storage change, negative = inhibition: -15.8% (inactive); cell number change: 5.73%

**Q.** With CCC(C)NC(=O)NCc1ccccc1F (centres undefined) as the molecule, how does the “lipid storage change, negative = inhibition” value read?
**A.** -1.24% (inactive)

**Q.** What about the cell number change of the same molecule?
**A.** 2.87%

**Q.** Which results are given for COc1ccc(C(=O)N/N=c2\oc3ccccc3cc2C(=O)NCc2ccccc2)cc1?
**A.** lipid storage change, negative = inhibition: 12.1% (inactive); cell number change: 2.22%

**Q.** Which “lipid storage change, negative = inhibition” value does the source give for O=C(/C=C/c1ccc(F)cc1)N1CCN(c2ncccn2)CC1 here?
**A.** -0.413% (inactive)

**Q.** And the cell number change?
**A.** 20.7%

**Q.** With O=C1C(=O)c2ccccc2C(O)=C1C1CCC(c2ccc(Cl)cc2)CC1 (centres undefined) as the molecule, how does the Potency read?
**A.** 4.11 µM (active)

**Q.** And the cell number change?
**A.** -0.693%

**Q.** Which results are given for CCc1ccc(NC(=O)C2=CC(c3ccc(OC)cc3)=NS(=O)(=O)N2C)cc1?
**A.** Potency: 10.3 µM (active); cell number change: -11.3%

**Q.** For COP(=O)(OC)C(Nc1cc(Cl)cc(Cl)c1)c1cccc(O)c1 (centres undefined), which “lipid storage change, negative = inhibition” value is on record?
**A.** -23% (inactive)

**Q.** What about the cell number change of the same molecule?
**A.** -20.9%

**Q.** For COc1ccc(CCNc2ncnc3c2c(C)c(C)n3CCO)cc1OC, which “outcome” value is on record?
**A.** inactive

**Q.** And the cell number change?
**A.** -9.63%

**Q.** With CCCOc1ccc(C(C)=O)cc1CC(C(=O)OCC)C(=O)OCC as the molecule, how does the “lipid storage change, negative = inhibition” value read?
**A.** 0.302% (inactive)

**Q.** And the cell number change?
**A.** 1.14%

**Q.** With O=C(/C=C/c1cccc([N+](=O)[O-])c1)N1CCOCC1 as the molecule, how does the “outcome” value read?
**A.** inactive

**Q.** For COC(=O)[C@H](CCSC)NC(=O)Nc1cc(C)ccc1C, which “outcome” value is on record?
**A.** inactive

**Q.** For S=C(NCc1cccc(Cl)c1)NCc1ccco1, which “lipid storage change, negative = inhibition” value is on record?
**A.** -19.9% (inactive)

**Q.** And the cell number change?
**A.** 29.3%

**Q.** Which results are given for CC(=O)Nc1ccc2oc(-c3ccccc3)nc2c1?
**A.** lipid storage change, negative = inhibition: 10.5% (inactive); cell number change: 17.7%

**Q.** What does the source list for O=C(CNc1ccc(F)cc1)N/N=C/c1c(O)ccc2ccccc12?
**A.** lipid storage change, negative = inhibition: -10.8% (inactive); cell number change: -11.6%

**Q.** With Nc1nc(-c2ccccc2)c(-c2ccccc2)o1 as the molecule, how does the “outcome” value read?
**A.** inactive

**Q.** And the cell number change?
**A.** 3.44%

**Q.** Which results are given for O=C(CNC(=O)c1ccccc1)OCc1cccc(Br)c1?
**A.** outcome: inactive; cell number change: -18.3%

**Q.** What does the source list for COc1ccc(NC(=O)c2oc3ccccc3c2C)cn1?
**A.** outcome: inactive; cell number change: 13.5%

**Q.** With Cc1ccccc1NC(=O)c1cccc(C(=O)Nc2ccccc2C)n1 as the molecule, how does the Potency read?
**A.** 8.2 µM (active)

**Q.** And the cell number change?
**A.** -25.7%

**Q.** With COc1ccccc1NS(=O)(=O)c1cc(NC(=O)CCNC(C)=O)ccc1C as the molecule, how does the “lipid storage change, negative = inhibition” value read?
**A.** 6.34% (inactive)

**Q.** And the cell number change?
**A.** 9.21%

**Q.** For Nc1nc(N2CCN(C(=O)c3ccco3)CC2)nc2ccccc12, which “lipid storage change, negative = inhibition” value is on record?
**A.** 3.78% (inactive)

**Q.** What about the cell number change of the same molecule?
**A.** 7.42%

**Q.** With O/N=C1\CCCc2c1nc(-c1ccccc1F)n2O as the molecule, how does the “outcome” value read?
**A.** inactive

**Q.** For O=C(CN1C(=O)c2ccccc2C1=O)Nc1ccccc1C(=O)NC1CCCCCC1, which “lipid storage change, negative = inhibition” value is on record?
**A.** 5.16% (inactive)

**Q.** What about the cell number change of the same molecule?
**A.** 2.31%

**Q.** Which results are given for Cc1ccc(S(=O)(=O)NCc2ccco2)cc1C?
**A.** Potency: 10.3 µM (active); cell number change: -8.6%

**Q.** For CCn1c(SCC(=O)N(C)C2CCS(=O)(=O)C2)nnc1-c1ccccc1 (centres undefined), which “lipid storage change, negative = inhibition” value is on record?
**A.** -21% (inactive)

**Q.** And the cell number change?
**A.** -11.5%

**Q.** For Cc1ccccc1-n1nc(C)c2cc(C(=O)N3CCN(S(=O)(=O)c4ccc(Cl)cc4)CC3)sc21, which “outcome” value is on record?
**A.** inactive

**Q.** What about the cell number change of the same molecule?
**A.** -4.24%

**Q.** For CCc1cc2c(-c3ccccc3)cc(=O)oc2cc1OCC(=O)NCC1CCC(C(=O)O)CC1 (centres undefined), which “outcome” value is on record?
**A.** inactive

**Q.** What about the cell number change of the same molecule?
**A.** 22.7%

**Q.** With CSc1nnc(C(C)c2ncc(C(F)(F)F)cc2Cl)n1C (centres undefined) as the molecule, how does the “lipid storage change, negative = inhibition” value read?
**A.** 10.3% (inactive)

**Q.** What about the cell number change of the same molecule?
**A.** 29.4%

**Q.** What does the source list for Cc1ccc(NC(=O)CC2Oc3ccc(C)cc3NC2=O)c(C)c1 (centres undefined)?
**A.** lipid storage change, negative = inhibition: -7.11% (inactive); cell number change: 7.72%

**Q.** Which results are given for CNc1oc(C)nc1S(=O)(=O)c1ccccc1?
**A.** Potency: 32.6 µM (active); cell number change: 3.59%

**Q.** With O=C(Nc1ccncc1)OCc1ccccc1 as the molecule, how does the “outcome” value read?
**A.** inactive

**Q.** What about the cell number change of the same molecule?
**A.** -15%

**Q.** What does the source list for COc1ccc(CN(CC(=O)NCc2ccc(F)cc2)C(=O)CCC(=O)Nc2cc(C)ccn2)cc1?
**A.** Potency: 23.1 µM (active); cell number change: 6.52%

**Q.** For Cc1ccc(S(=O)(=O)N(C)C)cc1NC(=O)COC(=O)c1ccc2c(c1)OCCO2, which “lipid storage change, negative = inhibition” value is on record?
**A.** -4.06% (inactive)

**Q.** What about the cell number change of the same molecule?
**A.** -1.35%

**Q.** Which results are given for CNC(=O)c1ccccc1S(=O)(=O)c1ccccc1C#N?
**A.** lipid storage change, negative = inhibition: 4.63% (inactive); cell number change: -5.1%

**Q.** Which “lipid storage change, negative = inhibition” value does the source give for O=C1CC(N2CCN(c3ccc(F)cc3)CC2)C(=O)N1c1ccc(F)cc1 (centres undefined) here?
**A.** 0.693% (inactive)

**Q.** And the cell number change?
**A.** -10.9%

**Q.** With O=C(Nc1ccccc1F)C1COc2ccccc2O1 (centres undefined) as the molecule, how does the “outcome” value read?
**A.** inactive

**Q.** For O=C(NCc1ccccc1Cl)c1cccc(C(F)(F)F)c1, which “lipid storage change, negative = inhibition” value is on record?
**A.** -6.95% (inactive)

**Q.** And the cell number change?
**A.** -20.2%
